The record followed here is PubChem BioAssay (Tox21).

Assay [1] can be described thus: cAMP Responsive Elements (CRE) small molecule antagonists, cell-based qHTS assay: qHTS cell viability counter screen (AID 2060913). Further: nearly all actives have a fitted effect of over 40% in size. The method in brief: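 Viability of NKH477-stimulated (0.25 uM final) CRE-bla HEK293T cells is measured by CellTiter-Glo luminescence following 3 hrs compound exposure at 37 C.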
Assay [2] in a line: cAMP Responsive Elements (CRE) small molecule agonists, cell-based qHTS assay: qHTS cell viability counter screen (AID 2060914).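 Further: viability read after 3 h of compound exposure; nearly all actives have a fitted effect of over 50% in size.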 The method in brief:
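HEK 293T CRE-bla; DMEM + 10% dialyzed FBS, 25 mM HEPES; 18 h pre-incubation; compound 3 h, 37 °C/5% CO2; CellTiter-Glo added after reporter read; luminescence after 30 min RT.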

Results filed as inconclusive are left out. Active and inactive are the calls of the source. The call rests on the fitted dose curve; in most records, active means well fitted cell-killing curve with a large enough effect in the repeat runs; inconclusive means weak or mixed curves, or effect the other way; inactive means flat fitted curve, though single readings scatter.
On the % scale 0 is the no-effect control and ±100 the full control effect; potency means the concentration at half of the fitted maximal effect.

For `Cc1nc(C)c(C)nc1C`, the Potency result in assay [1] and in assay [2] was “inactive” throughout.

As for `C[C@H](N)[C@H](O)c1cccc(O)c1`, the Potency result in assay [1] and in assay [2] was “inactive” throughout.

On to `CCOc1ccc(N)c([N+](=O)[O-])c1`, for which the Potency entry in assay [1] and in assay [2] was “inactive” in each case.

`Nc1cc(C(=O)O)ccc1Cl`: the Potency result in assay [1] and in assay [2] was “inactive” each time.

With `CC(C)(C)C(=O)C(Oc1ccc(Cl)cc1)n1ccnc1` (configuration not stated), the Potency entry in assay [1] and in assay [2] was “inactive” throughout.

On to `CCCCCCCCCCCCCCC[C@H](O)[C@@H](N)CO`, for which the Potency entry in assay [1] and in assay [2] was “inactive” each time.

Consider `CC(C)CC(O)Cc1ccccc1` (configuration not stated), for which the Potency result in assay [1] and in assay [2] was “inactive” throughout.

For the compound `C=CCn1cc[n+](C)c1`, the Potency entry in assay [1] and in assay [2] was “inactive” each time.

In the case of `CC(=O)Oc1cccc2c1C(=O)c1c(OC(C)=O)cc(C(=O)O)cc1C2=O`, the Potency entry in assay [1] and in assay [2] was “inactive” each time.

`Cc1cc(O)c(C(C)(C)C)cc1Sc1cc(C(C)(C)C)c(O)cc1C`: the results for the Potency in assay [1] and in assay [2] were 21.6 µM (active) and 38.5 µM (active), respectively.

Consider `Nc1ccc2c(O)cc(S(=O)(=O)O)cc2c1`, for which the Potency entry in assay [1] and in assay [2] was “inactive” throughout.

On to `c1ccc(CCCc2ccncc2)cc1`, for which the Potency entry in assay [1] and in assay [2] was “inactive” in each case.

For the compound `Cn1c(=O)cc(Oc2ccc(F)cc2F)c2cnc(NCC(C)(C)O)nc21`, the Potency entry in assay [1] and in assay [2] was “inactive” each time.

For the compound `CN(C)C(=O)Oc1ccc[n+](C)c1`, the Potency entry in assay [1] and in assay [2] was “inactive” in each case.

For the compound `C#CC(C)(O)CC(C)C` (configuration not stated), the Potency entry in assay [1] and in assay [2] was “inactive” in each case.

Turning to `CC[N+](C)(C)c1cccc(O)c1`, the Potency entry in assay [1] and in assay [2] was “inactive” each time.

As to `CSc1cnccn1`, the Potency entry in assay [1] and in assay [2] was “inactive” in each case.

For `Cc1ccc(N)cc1[N+](=O)[O-]`, the Potency entry in assay [1] and in assay [2] was “inactive” in each case.

As for `Nc1ccc(S(=O)(=O)Nc2ccccn2)cc1`, the Potency entry in assay [1] and in assay [2] was “inactive” in each case.

`CCCCCCCCCCCCO`: the Potency entry in assay [1] and in assay [2] was “inactive” in each case.

For the compound `C=C[Si](C)(C)Cl`, the viability change, negative = cytotoxic in assay [1] was -0.015% [at 8.39 µM] (inactive). The activity change, negative = cytotoxicity in assay [2] is -1.19% [at 8.39 µM] (inactive).
